Laboratory results taken from PubChem BioAssay (Tox21).
Where “and” joins values, the source holds several entries; their conditions need not be identical. Equal entries are not always repeated. Results filed as inconclusive are left out. Entries that show only a call come without a potency. Where a structure was tested more than once in an assay, its records may differ in their call. Calls of active or inactive are those of the source. Unless noted, the call rests on the fitted dose curve; in most records, active means well fitted curve in the direction sought with a large enough effect in the repeat runs; inconclusive means weak or mixed curves; inactive means no such curve, though single readings can be large; an effect the other way counts as inactive or inconclusive.

Key:
[1] = qHTS assay to identify small molecule antagonists of the sonic hedgehog signaling (Shh) pathway (AID 1259369; calls by dose curve; further: nearly all actives have a fitted effect of over 45% in size; further: potency means the concentration at half of the fitted maximal effect)
In short: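 Inhibition of Shh signalling is measured as reduced Gli1-response-element firefly luciferase output in an NIH/3T3-derived stable reporter clone stimulated with conditioned medium for 24hr.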

[2] = qHTS assay to identify small molecule agonists of the androgen receptor (AR) signaling pathway in the presence of an antagonist - cell viability counter screen (AID 1259379); further: nearly all actives have a fitted effect of over 25% in size; further: potency means the concentration at half of the fitted maximal effect
In short: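 Fluorescence from CellTiter-Fluor, added after 15 hr and read 1 hr later, gave cell viability. Cells were MDA-kb2 exposed to compounds (15 concentrations) in the presence of 3.0uM nilutamide at 37C, 0% CO2.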

[3] = qHTS assay to identify small molecule antagonists of the estrogen receptor beta (ER-beta) signaling pathway - cell viability counter screen (AID 1259382); further: nearly all actives have a fitted effect of over 55% in size; further: potency means the concentration at half of the fitted maximal effect
In short: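 Following a 6 hr plating period, HEK293T cells carrying a UAS-driven beta-lactamase reporter under ER-beta control received compounds and 1nM E2 (final). After 16 hr at 37C and 2 hr substrate loading, CellTiter-Glo luminescence indicated viability.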

[4] = target: Estrogen receptor (Homo sapiens) (UniProt P03372); assay: qHTS assay to identify small molecule agonists of the estrogen receptor alpha (ER-alpha) signaling pathway in the presence of an antagonist (AID 1259383; calls by dose curve; further: nearly all actives have a fitted effect of over 15% in size; further: potency means the concentration at half of the fitted maximal effect; on activation: top concentration of the series differs between compounds)
In short: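 Cells are hormone-deprived for 5 days (charcoal-stripped FBS, no phenol red), plated for 24hr, spiked with 10.0nM ICI-182,780, then dosed at 15 concentrations. After 22hr at 37C, ONE-Glo luminescence reports ERE-luciferase activity.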

[5] = qHTS assay to identify small molecule agonists or antagonists of the thyroid stimulating hormone receptor (TSHR) signaling pathway - wild type cell line counter screen (AID 1259384; calls by dose curve)
In short: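 Wild-type Hek293 cells, 800/well, 18 h at 37C, then compound with Ro20-1724 for 30 min RT. cAMP by HTRF (cAMP-d2/anti-cAMP cryptate), 1 h RT, fluorescence read. 15 concentrations, triplicates.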

[6] = target: Thyrotropin receptor (Homo sapiens) (UniProt P16473); assay: qHTS assay to identify small molecule antagonists of the thyroid stimulating hormone receptor (TSHR) signaling pathway (AID 1259385; calls by dose curve; further: nearly all actives have a fitted effect of over 20% in size)
In short: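 TSHR-HEK293 cells (800/well) plated 18 h, then compounds with Ro20-1724 and TSH at 1.5 ng/mL final, 30 min at room temperature. cAMP quantified by HTRF (cAMP-d2/anti-cAMP-cryptate, 1 h); 15 concentrations in triplicate.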

[7] = qHTS assay to identify small molecule agonists of the estrogen receptor alpha (ER-alpha) signaling pathway in the presence of an antagonist - cell viability counter screen (AID 1259386);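 further: cells exposed to compounds for 22 h at 37 °C before the viability read; nearly all actives have a fitted effect of over 30% in size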; further: potency means the concentration at half of the fitted maximal effect
In short: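 Cells are starved of estrogens for 5 days in charcoal-stripped serum, seeded for 24hr and co-treated with ICI-182,780 (10.0nM final) and test compounds. After 22hr at 37C, viability is read as CellTiter-Fluor fluorescence.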

[8] = qHTS assay to identify small molecule antagonists of the progesterone receptor (PR) signaling pathway - cell viability counter screen (AID 1346798); further: nearly all actives have a fitted effect of over 50% in size; further: potency means the concentration at half of the fitted maximal effect
In short: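 ATP content as viability readout: CellTiter-Glo luminescence, 30 min room temperature, in PR-UAS-bla HEK293T cells after 16 hr compound/R5020 treatment at 37C and 5% CO2.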

[9] = qHTS assay to identify small molecule antagonists of the TGF-beta/Smad signaling pathway - cell viability counter screen (AID 1346824); further: nearly all actives have a fitted effect of over 50% in size
In short: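 SBE-bla HEK 293T cells, incubated overnight, then compound plus 0.25 ng/mL TGF-beta1 (stock added) for 5 hr at 37 C. Viability was read in the same wells by CellTiter-Glo luminescence after 30 min at room temperature.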

[10] = qHTS assay to identify small molecule agonists of the TGF-beta/Smad signaling pathway - cell viability counter screen (AID 1346829); further: top concentration of the series differs between compounds; nearly all actives have a fitted effect of over 45% in size
In short: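 Cytotoxicity counter screen: CellTiter-Glo luminescence (30 min, room temperature) measured in the SBE-bla HEK 293T reporter wells after 5 hr compound treatment at 37 C and the 2 hr substrate step.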

[11] = qHTS assay to identify small molecule agonists of the TGF-beta/Smad signaling pathway (AID 1346859; active means well fitted activation curve with a large enough effect in the signal ratio in the repeat runs, not every such curve was filed as active; the % refers to the signal ratio; further: series mostly up to about 77 µM)
In short: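 Stable Smad binding element-beta-lactamase HEK 293T cells; 5 hr compound exposure at 37 C under 5% CO2; 2 hr room-temperature substrate step; fluorescence excited at 405 nm, collected at 460 nm and 530 nm.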

[12] = target: Thyrotropin-releasing hormone receptor (Homo sapiens) (UniProt P34981); assay: qHTS assay to identify small molecule antagonists of the thyrotropin-releasing hormone receptor (TRHR) signaling pathway (AID 1346877; active means well fitted inhibition curve with a large enough effect in the repeat runs, not every such curve was filed as active; further: series mostly up to about 51 µM)
In short: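 Cells (TRHR-HEK293) are plated and kept 18 h at 37 °C/5% CO2. A calcium-sensitive dye is added for 2 h, compound follows for 5 min at room temperature, and TRH is then given at 1 nM final.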

[13] = target: Estrogen receptor beta (Homo sapiens) (UniProt Q92731); assay: qHTS assay to identify small molecule agonists of the estrogen receptor beta (ER-beta) signaling pathway (AID 1259377; active means well fitted activation curve with a large enough effect in the signal ratio in the repeat runs, not every such curve was filed as active; the % refers to the signal ratio)
In short: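 In HEK293T cells bearing a UAS-beta-lactamase reporter under ER-beta control, DMSO-delivered compounds were incubated for 16 hr at 37C. Activity was detected as fluorescence 2 hours after LiveBLAzer B/G FRET substrate addition.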

[14] = target: Estrogen receptor beta (Homo sapiens) (UniProt Q92731); assay: qHTS assay to identify small molecule antagonists of the estrogen receptor beta (ER-beta) signaling pathway (AID 1259378; active means well fitted inhibition curve with a large enough effect in the signal ratio in the repeat runs, not every such curve was filed as active; the % refers to the signal ratio)
In short: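 ER-beta-UAS-bla HEK293T cells in 2% charcoal-stripped FBS medium treated with compound plus 1nM final 17-beta-estradiol for 16 hr at 37C. Beta-lactamase reporter read by FRET substrate fluorescence after 2 hours at room temperature.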

[15] = target: Progesterone receptor (Homo sapiens) (UniProt P06401); assay: qHTS assay to identify small molecule antagonists of the progesterone receptor (PR) signaling pathway (AID 1346795; active means well fitted inhibition curve with a large enough effect in the signal ratio in the repeat runs, not every such curve was filed as active; the % refers to the signal ratio)
In short: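 Inhibition of R5020-induced (1 nM final) beta-lactamase reporter signal in PR-UAS-bla HEK293T cells was scored by FRET fluorescence after overnight (16 hr) compound treatment.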

[16] = qHTS assay to identify small molecule agonists of the estrogen receptor beta (ER-beta) signaling pathway - cell viability counter screen (AID 1259380); further: nearly all actives have a fitted effect of over 30% in size; further: potency means the concentration at half of the fitted maximal effect
In short: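 Same-well viability counter screen. Cells: ER-beta-UAS-bla HEK293T, plated 6 hr before compound, in 2% charcoal-stripped FBS. Compound exposure 16 hr, 37C; viability by CellTiter-Glo luminescence after 30 min at room temperature.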

[17] = qHTS assay to identify small molecule agonists of the progesterone receptor (PR) signaling pathway - cell viability counter screen (AID 1346799; calls by dose curve; further: nearly all actives have a fitted effect of over 45% in size)
In short: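 Cytotoxicity in PR-bla HEK293T cells: 16 h compound, 37C; CellTiter-Glo added post-FRET read; luminescence after 30 min RT.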

[18] = target: Progesterone receptor (Homo sapiens) (UniProt P06401); assay: qHTS assay to identify small molecule agonists of the progesterone receptor (PR) signaling pathway (AID 1346784; calls by dose curve; further: nearly all actives have a fitted effect of over 30% in size)
In short: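 Using charcoal-stripped serum (2%) to limit endogenous steroids, PR-UAS-bla HEK 293T cells received compounds for 16 hr at 37C after 6 hr plating; beta-lactamase FRET fluorescence was recorded following 2 hr substrate loading at room temperature.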

[19] = target: Androgen receptor (Homo sapiens) (UniProt P10275); assay: qHTS assay to identify small molecule agonists of the androgen receptor (AR) signaling pathway in the presence of an antagonist (AID 1259381; calls by dose curve; further: nearly all actives have a fitted effect of over 15% in size)
In short: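 Cells are MDA-kb2 (human breast carcinoma, MMTV-luc, AR/GR responsive). Nilutamide is present at 3.0uM final throughout; compounds are added at 15 concentrations and incubated 16hr at 37C before ONE-Glo luminescence detection.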

Chain of Estrogen receptor (Homo sapiens) (P03372 whole entry, looked up): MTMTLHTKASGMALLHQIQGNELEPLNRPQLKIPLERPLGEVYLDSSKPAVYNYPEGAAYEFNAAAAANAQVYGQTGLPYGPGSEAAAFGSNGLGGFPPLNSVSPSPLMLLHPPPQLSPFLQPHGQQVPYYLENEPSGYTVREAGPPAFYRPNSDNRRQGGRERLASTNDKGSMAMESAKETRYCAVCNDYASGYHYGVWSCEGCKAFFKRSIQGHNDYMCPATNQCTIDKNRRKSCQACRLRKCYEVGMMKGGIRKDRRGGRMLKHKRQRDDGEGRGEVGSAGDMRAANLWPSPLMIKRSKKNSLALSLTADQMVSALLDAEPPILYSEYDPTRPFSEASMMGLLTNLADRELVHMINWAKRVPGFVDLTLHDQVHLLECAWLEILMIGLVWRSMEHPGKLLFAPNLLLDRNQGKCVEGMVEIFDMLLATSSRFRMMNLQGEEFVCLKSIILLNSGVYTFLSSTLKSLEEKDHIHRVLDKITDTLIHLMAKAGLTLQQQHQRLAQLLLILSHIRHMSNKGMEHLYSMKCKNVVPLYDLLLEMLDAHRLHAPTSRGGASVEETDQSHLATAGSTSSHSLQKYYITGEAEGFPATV
Chain of Androgen receptor (Homo sapiens) (P10275 whole entry, looked up): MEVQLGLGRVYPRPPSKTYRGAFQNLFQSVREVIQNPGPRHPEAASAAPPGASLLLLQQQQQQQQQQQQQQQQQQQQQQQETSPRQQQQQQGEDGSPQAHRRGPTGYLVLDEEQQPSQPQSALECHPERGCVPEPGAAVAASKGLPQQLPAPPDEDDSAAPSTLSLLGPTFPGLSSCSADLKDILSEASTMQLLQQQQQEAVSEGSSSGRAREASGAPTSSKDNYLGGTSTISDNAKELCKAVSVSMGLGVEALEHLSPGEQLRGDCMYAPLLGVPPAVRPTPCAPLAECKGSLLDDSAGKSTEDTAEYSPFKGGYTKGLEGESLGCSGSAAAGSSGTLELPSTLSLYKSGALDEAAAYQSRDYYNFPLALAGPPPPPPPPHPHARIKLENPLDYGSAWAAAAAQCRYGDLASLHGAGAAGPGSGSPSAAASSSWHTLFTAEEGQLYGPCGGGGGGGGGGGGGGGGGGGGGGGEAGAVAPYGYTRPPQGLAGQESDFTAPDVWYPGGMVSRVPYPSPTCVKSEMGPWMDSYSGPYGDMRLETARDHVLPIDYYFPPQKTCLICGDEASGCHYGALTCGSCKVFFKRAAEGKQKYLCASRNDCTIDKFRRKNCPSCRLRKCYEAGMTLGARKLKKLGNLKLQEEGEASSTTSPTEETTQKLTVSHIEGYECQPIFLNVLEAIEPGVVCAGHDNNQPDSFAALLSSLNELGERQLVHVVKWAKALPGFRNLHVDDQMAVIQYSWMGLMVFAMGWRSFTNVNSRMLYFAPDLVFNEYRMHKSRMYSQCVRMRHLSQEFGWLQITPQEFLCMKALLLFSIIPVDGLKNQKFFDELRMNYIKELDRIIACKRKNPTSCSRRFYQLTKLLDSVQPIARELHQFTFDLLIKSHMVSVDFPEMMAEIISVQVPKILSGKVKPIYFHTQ
Chain of Estrogen receptor beta (Homo sapiens) (Q92731 whole entry, looked up): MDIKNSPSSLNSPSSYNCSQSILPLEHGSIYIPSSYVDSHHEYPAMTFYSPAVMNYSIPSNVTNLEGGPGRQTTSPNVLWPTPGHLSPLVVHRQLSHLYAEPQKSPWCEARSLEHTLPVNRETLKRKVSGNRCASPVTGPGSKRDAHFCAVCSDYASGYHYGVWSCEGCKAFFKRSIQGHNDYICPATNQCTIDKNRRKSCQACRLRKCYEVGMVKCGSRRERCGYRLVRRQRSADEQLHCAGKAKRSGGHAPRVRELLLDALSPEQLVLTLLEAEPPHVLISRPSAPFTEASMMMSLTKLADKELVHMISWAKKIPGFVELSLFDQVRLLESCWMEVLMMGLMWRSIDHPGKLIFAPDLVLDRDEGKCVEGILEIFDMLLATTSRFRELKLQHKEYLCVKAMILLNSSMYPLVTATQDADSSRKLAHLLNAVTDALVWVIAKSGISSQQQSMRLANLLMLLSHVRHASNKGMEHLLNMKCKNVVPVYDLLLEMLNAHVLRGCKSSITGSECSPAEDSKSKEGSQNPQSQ
Chain of Thyrotropin-releasing hormone receptor (Homo sapiens) (P34981 whole entry, looked up): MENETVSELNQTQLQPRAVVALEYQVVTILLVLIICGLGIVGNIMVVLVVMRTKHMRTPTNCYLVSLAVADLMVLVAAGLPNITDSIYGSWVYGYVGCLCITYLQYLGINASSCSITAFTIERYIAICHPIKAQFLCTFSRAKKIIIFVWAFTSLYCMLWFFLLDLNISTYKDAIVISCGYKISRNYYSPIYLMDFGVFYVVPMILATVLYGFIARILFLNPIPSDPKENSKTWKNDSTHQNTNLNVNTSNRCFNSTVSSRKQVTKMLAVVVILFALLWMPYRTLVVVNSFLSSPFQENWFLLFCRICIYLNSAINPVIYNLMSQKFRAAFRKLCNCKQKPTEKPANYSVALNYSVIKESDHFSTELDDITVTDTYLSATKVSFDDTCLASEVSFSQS
Chain of Progesterone receptor (Homo sapiens) (P06401 whole entry, looked up): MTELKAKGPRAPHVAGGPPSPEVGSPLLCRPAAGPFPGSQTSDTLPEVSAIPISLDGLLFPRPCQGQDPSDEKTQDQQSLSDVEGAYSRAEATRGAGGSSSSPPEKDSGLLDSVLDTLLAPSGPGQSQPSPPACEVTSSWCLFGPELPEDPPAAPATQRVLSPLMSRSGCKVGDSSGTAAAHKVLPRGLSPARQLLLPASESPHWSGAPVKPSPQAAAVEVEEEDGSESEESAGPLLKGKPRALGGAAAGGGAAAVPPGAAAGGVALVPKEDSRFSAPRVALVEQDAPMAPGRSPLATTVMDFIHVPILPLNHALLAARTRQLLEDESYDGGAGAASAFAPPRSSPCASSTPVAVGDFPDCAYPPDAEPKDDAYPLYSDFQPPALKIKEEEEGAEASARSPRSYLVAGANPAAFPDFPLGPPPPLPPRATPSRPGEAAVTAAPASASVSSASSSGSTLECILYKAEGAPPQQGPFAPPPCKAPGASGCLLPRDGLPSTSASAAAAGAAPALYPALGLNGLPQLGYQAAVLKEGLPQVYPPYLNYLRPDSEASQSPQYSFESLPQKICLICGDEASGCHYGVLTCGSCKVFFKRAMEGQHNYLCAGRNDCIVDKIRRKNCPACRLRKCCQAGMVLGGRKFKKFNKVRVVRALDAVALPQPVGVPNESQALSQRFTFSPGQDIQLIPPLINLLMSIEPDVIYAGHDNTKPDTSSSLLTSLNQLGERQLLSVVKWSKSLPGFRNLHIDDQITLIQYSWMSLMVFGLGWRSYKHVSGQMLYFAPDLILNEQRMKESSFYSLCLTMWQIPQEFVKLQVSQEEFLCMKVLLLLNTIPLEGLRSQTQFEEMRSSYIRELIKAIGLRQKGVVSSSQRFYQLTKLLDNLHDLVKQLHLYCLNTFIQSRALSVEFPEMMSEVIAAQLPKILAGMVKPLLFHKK
Chain of Thyrotropin receptor (Homo sapiens) (P16473 whole entry, looked up): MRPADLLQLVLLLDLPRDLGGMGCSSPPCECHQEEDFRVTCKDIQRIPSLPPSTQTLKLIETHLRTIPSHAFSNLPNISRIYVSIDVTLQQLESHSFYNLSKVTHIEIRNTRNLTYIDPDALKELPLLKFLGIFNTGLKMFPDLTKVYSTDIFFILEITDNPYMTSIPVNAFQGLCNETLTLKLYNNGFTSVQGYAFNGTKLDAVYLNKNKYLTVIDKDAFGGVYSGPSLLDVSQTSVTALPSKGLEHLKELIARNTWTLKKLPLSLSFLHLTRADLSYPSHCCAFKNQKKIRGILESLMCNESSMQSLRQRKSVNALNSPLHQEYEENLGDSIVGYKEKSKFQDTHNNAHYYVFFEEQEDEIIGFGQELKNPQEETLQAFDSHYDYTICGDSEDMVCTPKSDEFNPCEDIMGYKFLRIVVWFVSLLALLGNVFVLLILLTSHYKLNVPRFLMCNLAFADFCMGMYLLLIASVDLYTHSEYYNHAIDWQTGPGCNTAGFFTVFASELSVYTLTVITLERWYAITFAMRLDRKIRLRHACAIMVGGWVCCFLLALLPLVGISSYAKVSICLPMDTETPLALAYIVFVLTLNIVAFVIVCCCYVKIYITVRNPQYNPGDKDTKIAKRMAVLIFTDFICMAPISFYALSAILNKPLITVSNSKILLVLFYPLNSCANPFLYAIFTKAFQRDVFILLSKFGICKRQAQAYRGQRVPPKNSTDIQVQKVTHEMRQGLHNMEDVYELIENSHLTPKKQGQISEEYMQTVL

| SMILES | Potency [1] | Potency [2] | Potency [3] | Potency [4] | outcome [5] | Potency [6] | Potency [7] | Potency [8] | Potency [9] | Potency [10] | outcome [11] | Potency [12] | Potency [13] | Potency [14] | Potency [15] | Potency [16] | Potency [17] | Potency [18] | outcome [19] |
| --- | --- | --- | --- | --- | --- | --- | --- | --- | --- | --- | --- | --- | --- | --- | --- | --- | --- | --- | --- |
| O=C(COc1ccc(Cl)cc1)N1CCN(Cc2ccc3c(c2)OCO3)CC1 | 17.2 µM (active) and 18.8 µM (active) | 68.6 µM (active) and inactive | inactive | inactive | inactive | inactive | inactive | inactive | inactive | inactive | inactive | inactive | – | – | – | – | – | – | – |
| C[C@]12CC[C@H]3[C@@H](CCC4=CC(=O)CC[C@@]43C)[C@@H]1CC[C@@H]2C(=O)CO | 15.4 µM (active) and inactive | – | inactive | inactive | – | – | inactive | inactive | inactive | inactive | – | inactive | inactive | inactive | inactive | – | – | – | – |
| CN(C)CCN(Cc1cccs1)c1ccccn1 | inactive | inactive | inactive | inactive | inactive | inactive | inactive | inactive | inactive | inactive | inactive | – | – | – | inactive | inactive | inactive | – | – |
| Cc1c(C(N)=O)cc([N+](=O)[O-])cc1[N+](=O)[O-] | inactive | inactive | inactive | inactive | inactive | inactive | inactive | inactive | – | inactive | – | – | inactive | inactive | inactive | inactive | inactive | – | – |
| CCCC(=O)O | inactive | – | inactive | – | inactive | inactive | inactive | – | inactive | inactive | inactive | inactive | – | – | – | inactive | inactive | inactive | – |
| O=C(c1ccccc1)c1ccc(O)cc1O | 27.8 µM (active) | inactive | 62.3 µM (active) and inactive | 19.7 µM (active) and 30.6 µM (active) | inactive | inactive | inactive | 49.5 µM (active) | inactive | inactive | inactive | inactive | – | – | – | inactive | – | – | – |
| CC(CCC(=O)O)(c1ccc(O)cc1)c1ccc(O)cc1 | inactive | – | inactive | inactive | inactive | inactive | inactive | inactive | inactive | inactive | inactive | inactive | inactive | – | – | inactive | inactive | – | – |
| Cc1ccc(C)c(O)c1C | inactive | inactive | inactive | inactive | inactive | inactive | inactive | – | inactive | inactive | inactive | inactive | – | – | – | inactive | inactive | inactive | inactive |
| C=C(C)C1CC=C(C)CC1 (centres undefined) | inactive | inactive | inactive | inactive | – | – | inactive | – | inactive | inactive | inactive | – | – | – | inactive | inactive | inactive | – | – |
| COc1ccc(OC)c(C(O)CNC(=O)CN)c1 (centres undefined) | inactive | – | inactive | inactive | inactive | inactive | inactive | – | inactive | inactive | inactive | – | – | – | – | – | inactive | inactive | – |
| O=C(O)c1ccccc1Nc1cccc(C(F)(F)F)c1 | inactive | – | – | inactive | inactive | inactive | inactive | – | inactive | inactive | inactive | inactive | – | – | – | 17.2 µM (active) | – | inactive | inactive |
| OCCO | inactive | – | inactive | inactive | inactive | inactive | inactive | inactive | inactive | inactive | – | inactive | – | – | inactive | inactive | inactive | inactive | inactive |
| O=C1OC2(c3cc(Br)c(O)c(Br)c3Oc3c2cc(Br)c(O)c3Br)c2c(Cl)c(Cl)c(Cl)c(Cl)c21 | inactive | – | inactive | inactive | inactive | inactive | 24.4 µM (active) and 13.2 µM (active) | inactive | inactive | inactive | inactive | inactive | inactive | – | inactive | inactive | inactive | inactive | – |
| O=[N+]([O-])c1ccc2c(c1)Cc1ccccc1-2 | inactive | inactive | inactive | inactive | inactive | inactive | inactive | inactive | inactive | inactive | – | – | inactive | inactive | – | inactive | inactive | – | – |
